# Bioassay records: PubChem BioAssay, National Center for Advancing Translational Sciences (NCATS)
# Sampled rows, rich in hits. Any-hit rate of the full collection: about 6.1%.
# RORgamma inh: ROR gamma (mouse) transcription inhibition. Potency, µM (highest dose often 53.6 µM), for inactives: at the highest dose activity change, negative = inhibition, actives largely listed as inhibitors. Drosophila S2 Gal4-RORgamma UAS-luciferase reporter, 20 h. P51450. 5.4% of 310,000 active. AID 2551; also: % is scaled to controls: 0 for no effect and ±100 for the full control effect; nearly all actives have a fitted effect of over 60% in size
# Target sequence (P51450 whole entry, looked up, the tested form may be a part): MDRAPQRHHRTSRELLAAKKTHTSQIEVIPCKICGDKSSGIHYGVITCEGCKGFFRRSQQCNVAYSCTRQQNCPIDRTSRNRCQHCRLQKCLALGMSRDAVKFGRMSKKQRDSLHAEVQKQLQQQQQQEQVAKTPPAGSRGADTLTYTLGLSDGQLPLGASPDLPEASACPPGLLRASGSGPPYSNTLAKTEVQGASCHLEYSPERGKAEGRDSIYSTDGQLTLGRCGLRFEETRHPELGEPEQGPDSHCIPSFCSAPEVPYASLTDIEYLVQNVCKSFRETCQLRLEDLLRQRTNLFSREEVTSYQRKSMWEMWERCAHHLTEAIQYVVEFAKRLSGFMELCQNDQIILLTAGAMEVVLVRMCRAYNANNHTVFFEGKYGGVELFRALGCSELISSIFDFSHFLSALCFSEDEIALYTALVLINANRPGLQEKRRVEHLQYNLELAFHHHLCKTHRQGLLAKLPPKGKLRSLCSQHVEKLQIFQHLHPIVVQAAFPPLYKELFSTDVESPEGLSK
#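 Luciferase reporter read in Schneider cells carrying Gal4-RORγ (mouse) and UAS-Photinus luciferase; cells given compound 1 h before 700 uM copper sulfate induction, then incubated 20 h at ambient temperature.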
# ATXN2 expr inh: inhibitors of ATXN2 expression | 0.72% of 360,000 active | HEK-293 ATXN2-luciferase reporter, luminescence, 24 h | Potency, µM (top dose mostly 57 µM), for the others: top-dose activity change, negative = inhibition, actives largely listed as inhibitors; also: % is scaled to controls: 0 for no effect and ±100 for the full control effect; nearly all actives have a fitted effect of over 55% in size
#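 qHTS (up to 57 uM final) was run with 24 h compound exposure of reporter cells at 37 °C. Each well was multiplexed: SteadyGlo luminescence measured ATXN2-luciferase expression after a fluorogenic Gly-Phe-AFC viability readout (25 uM final).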
# HepG2 tox: kills HepG2 cells in TGF-b inhibitor counter-screen. HepG2 CAGA-GFP viability, ATP luminescence, 18 h. Potency, µM (doses to about 46.1 µM), for inactives: top-dose activity change, negative = cytotoxicity, actives largely listed as cytotoxic. 0.76% of 410,000 active
#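 HepG2 CAGA-GFP cells (1000/well, DMEM with 1% FBS) received compound, then TGF-beta at 500 pg/mL final, and were incubated 18 hours at 37 degrees C. Viability was read by CellTiter-Glo luminescence. Media-only wells were set as complete cell-killing and DMSO as no toxicity.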
# Gal4-VP16 FLuc: counter-screen for ROR gamma inhibitors: Gal4-VP16 reporter; 3.5% of 310,000 active; Drosophila S2 Gal4-VP16 UAS-luciferase, luminescence, 20 h; AID 2546; Potency, µM (titrated, usually from 53.6 µM), without a hit: top-dose activity, negative = inhibition, hits mostly inhibitors;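 also: Gal4-VP16 expression switched on by copper sulfate through the metallothionein promoter; % is scaled to controls: 0 for no effect and ±100 for the full control effect; nearly all actives have a fitted effect of over 50% in size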
# ATXN viability: viability counter-screen for ATXN expression inhibitors; AID 651635; Potency, µM (titrated, usually from 56.7 µM), actives largely listed as cytotoxic; S2 cells (HEK-293 line with an ATXN2-luciferase reporter) viability, CellTiter-Fluor protease fluorescence, 24 h; 0.49% of 400,000 active; also: nearly all actives have a fitted effect of over 40% in size
# TGFb SMAD3 inh: inhibitors of TGF-b signaling; 1.2% of 410,000 active; AID 588855; Potency, µM (doses to about 46.1 µM), for inactives: at the top dose activity, negative = inhibition, usual class: inhibitors; HepG2 CAGA-GFP TGF-b/SMAD3 reporter, GFP fluorescence, 18 h; TGF-beta stimulated, 500 pg/mL final; also: % is scaled to controls: 0 for no effect and ±100 for the full control effect; nearly all actives have a fitted effect of over 65% in size
#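 Inhibition of TGF-beta-driven CAGA-GFP reporter expression in HEPG2 cells is measured by cellular GFP fluorescence after 18 h stimulation with 500 pg/mL recombinant TGF-beta in 1% FBS medium at 37 degrees C.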
# * = called active by the depositor; i = inactive; ? = inconclusive; nt = no result given; [ ] = dose if it differs, or a comment. Calls follow the shape of the dose curve; as a rule, active = well fitted curve in the direction sought with a large enough effect; inconclusive = small, poorly fitted or top-dose-only effect, or another doubt; inactive = no such curve, though single readings can be large; an effect the other way counts as inactive or inconclusive. Potency is read from the fitted curve at half-maximal effect.
SMILES,RORgamma inh,ATXN2 expr inh,HepG2 tox,Gal4-VP16 FLuc,ATXN viability,TGFb SMAD3 inh
Cc1cc(NC(=O)CSc2nc3c(sc4ccccc43)c(=O)n2CCCN2CCOCC2)n[nH]1,-13.2%,1.41µM*,-51.4%,-20.1%,?,-16.1%
CN=C(NC)NCc1ccccc1,nt,nt,nt,nt,i,nt
CC(C)C(=O)NC(c1ccc([N+](=O)[O-])cc1)c1c(O)ccc2ccccc12 (centres undefined),?,?,-41.5%,12.6µM*,?,?
COC(=O)Cn1nc(C)c2c(C)n(-c3ccccc3)nc2c1=O,nt,nt,0.3%,nt,nt,nt
O=C(NC(=S)Nc1ccccc1N1CCCCC1)c1ccc(F)cc1Cl,4.47µM*,11.7%,-4.9%,3.16µM*,i,?
O=C(NNC1=C(C(=O)C(F)(F)F)CCC1)c1cccnc1,7.08µM*,-1.2%,-2.0%,11.2µM*,i,-4.2%
O=C1NC[C@H](Cc2ccccc2)N(C[C@@H]2CCCN2C[C@H](Cc2ccc(O)cc2)N2C[C@H](Cc3ccccc3)N(CC3CCCCCC3)C(=O)C2=O)C1=O,nt,-28.0%,nt,nt,?,nt
Cc1ccc(NS(=O)(=O)c2ccc3oc(=O)c4ncn(C)c4c3c2)cc1C,nt,-4.1%,-27.1%,nt,i,-14.7%
S=c1[nH]c(-c2ccc(Cl)cc2)cs1,7.08µM*,-8.9%,0.3%,-0.5%,i,7.6%
C1CCN(c2nc3nonc3nc2N2CCCC2)C1,23.7%,5.0%,-0.8%,0.1%,?,-1.2%
O=C(Oc1cccccc1=O)c1ccccc1,10µM*,nt,0.4%,?,?,9.5%
O=C(NC1CCCCC1)N1CCNCC1,7.94µM*,3.0%,0.7%,12.0%,i,2.3%
CCOc1ccc(-c2c[n+]3c(n2-c2ccccc2)CCCCC3)cc1,?,?,-41.7%,3.55µM*,i,?
COc1ccc(CC(=O)NCCc2csc(-c3cccc(C)c3)n2)cc1,nt,nt,-23.8%,nt,nt,-23.6%
c1ccc(CC2CCN(C3=Nc4cccc5cccc3c45)CC2)cc1,?,2.7%,12.6µM*,7.08µM*,i,?
COC(=O)C(Cc1c[nH]c2ccccc12)NC(C)=O (centres undefined),14.1µM*,4.3%,3.6%,-2.0%,i,-2.3%
CCN1CCC(N(Cc2cccc(OC)c2)C(=O)Nc2ccc(C)cc2Cl)CC1,nt,-16.3%,-49.8%,nt,i,0.0%
CCNC(=S)NNC(=O)c1cc(-c2ccccc2C)nc2ccccc12,0.562µM*,-13.4%,-14.6%,-24.8%,i,-9.1%
Cc1ccc(C)c(C(=O)Nc2cc(C)nn2-c2nc(C)cc(C)n2)c1,0.501µM*,-18.5%,-18.2%,?,i,-4.0%
O=C(N/N=C/c1ccc([N+](=O)[O-])o1)c1cc(-c2ccncc2)nc2ccccc12,-19.0%,?,-42.4%,-13.7%,?,14.4%
CCn1cc(C(=O)O)c(=O)c2cc(F)c(N3CCN(C(=S)NC(=O)c4c(OC)cccc4OC)CC3)cc21,4.1%,1.8%,16.0%,-7.1%,i,10.0%
CCCCSCc1nc2ccccn2c1Br,11.2µM*,21.9%,3.0%,-5.3%,i,-6.6%
CCCc1cc(C(=O)N/N=C/c2cccn2C)cs1,11.2µM*,25.2%,2.5%,22.4µM*,i,25.8%
O=C(Nc1nccs1)c1ccc(COc2ccc(F)cc2)o1,?,0.0%,-19.3%,?,i,-2.3%
CC(C)c1nnc(NC(=O)CCS(=O)(=O)c2nc(-c3cccs3)cc(C(F)(F)F)n2)s1,1.78µM*,-7.3%,-94.8%,1.58µM*,?,14.1µM*
SMILES,RORgamma inh,ATXN2 expr inh,HepG2 tox,Gal4-VP16 FLuc,ATXN viability,TGFb SMAD3 inh
CN1CCN(S(=O)(=O)c2ccc(Br)c3nsnc23)CC1,5.1%,-7.6%,-4.4%,1.3%,i,-0.3%
CCCN(CCC)CCNC(=O)c1cc2c(=O)n(C)c3ccccc3c2n1C,-18.6%,-24.6%,-31.8%,-1.3%,?,2.3%
CCCCOc1cccc(C(=O)NC(=S)Nc2ccc(Cl)c(C(=O)O)c2)c1,17.8%,18.9%,-16.8%,-23.1%,i,18.3%
CCOC(=O)[C@@H]1[C@H]2COc3ccccc3[C@@H]2N2C(=O)N(c3ccc(F)cc3)C(=O)[C@@]12C,12.6µM*,-4.2%,0.4%,-7.0%,i,-1.2%
CC(C)Cn1c(=S)[nH]c2cc(Cl)ccc21,1.58µM*,-11.4%,-35.1%,?,i,-1.0%
COc1cc(Br)cc(/C=C/c2ccc3cccc(O)c3n2)c1O,2.51µM*,nt,-33.1%,3.16µM*,?,?
CC(C)c1c(O)c(-c2cc3c(c(C(C)C)c2O)CCC2C(C)(C)CCC[C@@]32C)cc2c1CCC1C(C)(C)CCC[C@@]21C (some centres undefined),0.4%,nt,nt,2.0%,nt,nt
COc1cc(C2CC(=O)Oc3cc(C)c(Cl)c(C)c32)cc(OC)c1OC (centres undefined),nt,-6.1%,-10.0%,nt,i,-11.4%
O=c1c2ccccc2nnn1CSc1nc2ccccc2c(=O)n1Cc1ccco1,2.51µM*,-4.5%,4.8%,?,i,4.5%
OCCCNC(=S)Nc1ccc(Nc2ccccc2)cc1,6.0%,7.9%[11.3 µM],16.7%,-12.5%,i,35.8%
c1ccc(-c2nnsc2-c2ccccc2)cc1,6.0%,14.9%,-4.6%,15.9%,i,2.8%
Cc1ccc(NC(=O)N2CCN(c3nnc(C)c4c(C)n(-c5ccc(Cl)cc5)nc34)CC2)c(C)c1,nt,-17.7%,2.2%,nt,i,-17.2%
C/C(=N\NC(=O)c1cc2ccccc2cc1O)c1ccc2c(c1)OCO2,15.8µM*,-4.2%,-19.0%,?,i,?
COc1ccc(CCNC(=S)Nc2ccccc2C)cc1,5.01µM*,4.3%,-6.4%,20µM*,i,12.3%
S=C1SCN(CC2CC2)CN1CC1CC1,7.94µM*,?,-10.0%,7.08µM*,i,11.2µM*
N=C1SC(c2ccccc2)C(=O)N1c1ncc(Cc2ccccc2Cl)s1 (centres undefined),1.41µM*,17.8µM*,-1.1%,1.26µM*,nt,?
Cc1ccc(NC(=O)c2nc[nH]c2C(=O)N2CCC(C)CC2)cc1,8.91µM*,9.9%,2.9%,?,i,-17.1%
COc1cc([N+](=O)[O-])cc(/C=N/NC(=O)c2ccc(NC(=O)c3ccc(C)cc3)cc2)c1O,?,?,-72.3%,-8.2%[10 µM],?,?
CC1CCN(c2nc3ccccn3c(=O)c2C=O)CC1,3.0%,0.3%,3.3%,-13.3%,i,-0.1%
